Reference: PubChem BioAssay (EPA / NIEHS)
Values joined by “and” are separate entries in the source; they are usually repeats but may differ in a detail not shown here. Identical values can stand only once. Some compounds were tested as several samples or in several runs, with calls that do not always agree. Active and inactive are the calls of the source. The calls were made as follows: active = hit-call score of the fitted dose curve at least 0.9, where 1 is the maximum; inactive = score below 0.9.

Read-out: Monokine induced gamma interferon (MIG), CXCL9 (gene 4283)
Assay: BSK_SAg_MIG: BioMAP Diversity Plus: SAg Assay for Monokine induced gamma interferon (MIG) Biomarker Activity (AID 2283092)
Settings: primary human HUVEC with PBMC; actives raise or lower the signal
How it was run: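 ELISA readout of MIG/CXCL9; primary human umbilical vein endothelial cells co-cultured with peripheral blood mononuclear cells; 24 h post-dose; gain/loss fit vs DMSO baseline.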

Row | Structure (SMILES) | outcome | AC50
1 | O=C(c1ccccc1)c1ccc(O)cc1O | inactive | 
2 | Nc1cc([N+](=O)[O-])cc(Cl)c1O | inactive | 
3 | O=S(=O)(O)CCC(F)(F)C(F)(F)C(F)(F)C(F)(F)F | inactive | 
4 | O=C=NCc1cccc(CN=C=O)c1 | inactive | 
5 | O=C=Nc1cccc2c(N=C=O)cccc12 | inactive | 
6 | CCN(CC)c1ccc2c(c1)Oc1cc(N(CC)CC)ccc1C21OC(=O)c2ccccc21 | inactive | 
7 | NS(=O)(=O)C(F)(F)C(F)(F)C(F)(F)C(F)(F)C(F)(F)C(F)(F)F | inactive | 
8 | OC(O)C(F)(F)C(F)(F)F | inactive | 
9 | O=C(O)C(F)(F)C(F)(F)C(F)(F)OC(F)(C(F)(F)F)C(F)(F)F | inactive | 
10 | OCCCC(F)(F)C(F)(F)C(F)(F)C(F)(F)C(F)(F)C(F)(F)C(F)(F)C(F)(F)F |  | 53.4 µM (active) and 53.2 µM (active)
11 | C=CC(=O)OCC(F)(F)C(F)(F)C(F)(F)C(F)(F)C(F)(F)C(F)(F)C(F)(F)C(F)F | inactive | 
12 | C=CC(=O)OCC(F)(F)C(F)(F)C(F)(F)COC(=O)C=C |  | 19.3 µM (active) and 18.6 µM (active)
13 | O=C(O)C(F)(F)C(F)(F)C(F)(F)C(=O)O | inactive | 
14 | CCOC(=O)CC(=O)C(F)(F)C(F)(F)F | inactive | 
15 | C=C(C)C(=O)OCC(F)(F)C(F)(F)C(F)(F)C(F)F | inactive | 
16 | CC(C)(C)c1cc(CCC(=O)NCCCCCCNC(=O)CCc2cc(C(C)(C)C)c(O)c(C(C)(C)C)c2)cc(C(C)(C)C)c1O | inactive | 
17 | Brc1nc2ccccc2s1 | inactive | 
18 | NC(O)(C(F)(F)F)C(F)(F)F | inactive | 

Row | Structure (SMILES) | outcome | AC50
19 | O=S(=O)(OCC(F)(F)F)C(F)(F)C(F)(F)C(F)(F)C(F)(F)F | inactive | 
20 | CCN(CC)c1ccc(C=O)cc1 | inactive | 
21 | O=S(=O)(O)CCC(F)(F)C(F)(F)C(F)(F)C(F)(F)C(F)(F)C(F)(F)C(F)(F)C(F)(F)F | inactive | 
22 | CNS(=O)(=O)C(F)(F)C(F)(F)C(F)(F)C(F)(F)C(F)(F)C(F)(F)C(F)(F)C(F)(F)F | inactive | 
23 | NCC(F)(F)C(F)(F)C(F)(F)C(F)(F)C(F)(F)C(F)(F)F | inactive | 
24 | O=C(O)CCC(F)(F)C(F)(F)C(F)(F)C(F)(F)C(F)(F)C(F)(F)C(F)(F)F | inactive | 
25 | OCCCCC(F)(F)C(F)(F)C(F)(F)C(F)(F)F | inactive | 
26 | O=C1c2c(O)ccc(Nc3ccc(CCO)cc3)c2C(=O)c2c([N+](=O)[O-])ccc(O)c21 |  | 33.7 µM (active)
27 | CCOC(C=C(C)CCC=C(C)C)OCC | inactive | 
28 | O=C1C=CC(=O)N1c1ccc(Cc2ccc(N3C(=O)C=CC3=O)cc2)cc1 |  | 13 µM (active)
29 | O=C(O)C(F)(F)C(F)(F)C(F)(F)OC(F)(F)F | inactive | 
30 | OCC(F)(F)C(F)(F)C(F)(F)C(F)(F)C(F)(F)C(F)(F)C(F)(F)C(F)(F)CO | inactive | 
31 | C=CC(=O)OCCC(F)(F)C(F)(F)C(F)(F)C(F)(F)F | inactive | 
32 | O=S(=O)(Cl)C(F)(F)C(F)(F)C(F)(F)C(F)(F)C(F)(F)C(F)(F)C(F)(F)C(F)(F)F | inactive | 
33 | COC(F)(C(F)F)C(F)(F)F (stereo unspecified) | inactive | 
34 | Cc1ccc(S(=O)(=O)C(I)I)cc1 |  | 6.86 µM (active)
35 | FC(F)(F)C(F)(F)C(F)(F)CC1CO1 (stereo unspecified) | inactive | 

Read-out: not listed separately
Assay: BSK_SAg_PBMCCytotoxicity: PBMC Cytotoxicity Assessment in the BioMAP Diversity Plus: SAg Assay (AID 2283093);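 also: PBMC viability measured as Alamar Blue reduction fluorescence at 546/580 nm; fitted both ways against DMSO so a hit may be loss or gain of signal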;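 as to AC50: PBMC superantigen activated with SEB plus TSST-1 one hour after compound addition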
Settings: primary human HUVEC with PBMC
How it was run: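 Alamar Blue reduction (6 h, ex/em 546/580 nm) read after 90 h culture of PBMC pre-dosed 1 h then stimulated with SEB plus TSST-1, 20 ng/mL each. Gain or loss of signal fitted relative to DMSO.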

Row | Structure (SMILES) | outcome | AC50
36 | O=C(c1ccccc1)c1ccc(O)cc1O | inactive | 
37 | Nc1cc([N+](=O)[O-])cc(Cl)c1O | inactive | 
38 | O=S(=O)(O)CCC(F)(F)C(F)(F)C(F)(F)C(F)(F)F | inactive | 
39 | O=C=NCc1cccc(CN=C=O)c1 | inactive | 
40 | O=C=Nc1cccc2c(N=C=O)cccc12 | inactive | 
41 | CCN(CC)c1ccc2c(c1)Oc1cc(N(CC)CC)ccc1C21OC(=O)c2ccccc21 |  | 6.68 µM (active)
42 | NS(=O)(=O)C(F)(F)C(F)(F)C(F)(F)C(F)(F)C(F)(F)C(F)(F)F | inactive | 11.8 µM (active)
43 | OC(O)C(F)(F)C(F)(F)F | inactive | 
44 | O=C(O)C(F)(F)C(F)(F)C(F)(F)OC(F)(C(F)(F)F)C(F)(F)F | inactive | 
45 | OCCCC(F)(F)C(F)(F)C(F)(F)C(F)(F)C(F)(F)C(F)(F)C(F)(F)C(F)(F)F |  | 17.3 µM (active) and 14.4 µM (active)
46 | C=CC(=O)OCC(F)(F)C(F)(F)C(F)(F)C(F)(F)C(F)(F)C(F)(F)C(F)(F)C(F)F |  | 26.8 µM (active) and 16.6 µM (active)
47 | C=CC(=O)OCC(F)(F)C(F)(F)C(F)(F)COC(=O)C=C |  | 14.2 µM (active) and 12.8 µM (active)
48 | O=C(O)C(F)(F)C(F)(F)C(F)(F)C(=O)O | inactive | 
49 | CCOC(=O)CC(=O)C(F)(F)C(F)(F)F | inactive | 
50 | C=C(C)C(=O)OCC(F)(F)C(F)(F)C(F)(F)C(F)F | inactive | 
51 | CC(C)(C)c1cc(CCC(=O)NCCCCCCNC(=O)CCc2cc(C(C)(C)C)c(O)c(C(C)(C)C)c2)cc(C(C)(C)C)c1O | inactive | 
52 | Brc1nc2ccccc2s1 | inactive | 
53 | NC(O)(C(F)(F)F)C(F)(F)F | inactive | 

Row | Structure (SMILES) | outcome | AC50
54 | O=S(=O)(OCC(F)(F)F)C(F)(F)C(F)(F)C(F)(F)C(F)(F)F | inactive | 
55 | CCN(CC)c1ccc(C=O)cc1 | inactive | 
56 | O=S(=O)(O)CCC(F)(F)C(F)(F)C(F)(F)C(F)(F)C(F)(F)C(F)(F)C(F)(F)C(F)(F)F | inactive | 
57 | CNS(=O)(=O)C(F)(F)C(F)(F)C(F)(F)C(F)(F)C(F)(F)C(F)(F)C(F)(F)C(F)(F)F | inactive | 
58 | NCC(F)(F)C(F)(F)C(F)(F)C(F)(F)C(F)(F)C(F)(F)F | inactive | 
59 | O=C(O)CCC(F)(F)C(F)(F)C(F)(F)C(F)(F)C(F)(F)C(F)(F)C(F)(F)F | inactive | 
60 | OCCCCC(F)(F)C(F)(F)C(F)(F)C(F)(F)F | inactive | 
61 | O=C1c2c(O)ccc(Nc3ccc(CCO)cc3)c2C(=O)c2c([N+](=O)[O-])ccc(O)c21 |  | 9.47 µM (active)
62 | CCOC(C=C(C)CCC=C(C)C)OCC | inactive | 
63 | O=C1C=CC(=O)N1c1ccc(Cc2ccc(N3C(=O)C=CC3=O)cc2)cc1 |  | 7.25 µM (active)
64 | O=C(O)C(F)(F)C(F)(F)C(F)(F)OC(F)(F)F | inactive | 
65 | OCC(F)(F)C(F)(F)C(F)(F)C(F)(F)C(F)(F)C(F)(F)C(F)(F)C(F)(F)CO |  | 43.8 µM (active) and 50.7 µM (active)
66 | C=CC(=O)OCCC(F)(F)C(F)(F)C(F)(F)C(F)(F)F |  | 30 µM (active)
67 | O=S(=O)(Cl)C(F)(F)C(F)(F)C(F)(F)C(F)(F)C(F)(F)C(F)(F)C(F)(F)C(F)(F)F | inactive | 
68 | COC(F)(C(F)F)C(F)(F)F (stereo unspecified) | inactive | 
69 | Cc1ccc(S(=O)(=O)C(I)I)cc1 |  | 1.43 µM (active)
70 | FC(F)(F)C(F)(F)C(F)(F)CC1CO1 (stereo unspecified) | inactive | 
